Source: PubChem
PREPL inhibitor: PREPL enzyme inhibitors, primary screen, biochemical, fluorescence polarization; Prolyl endopeptidase-like (Homo sapiens), Q4J6C6; recombinant PREPL, fluorescence polarization activity-based probe; inhibition, % at 5.96 µM; 320,000 tested, 0.68% active; AID 2751, 2010; in the data active = inhibition above about 43%;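 note: 0% = enzyme with DMSO and 100% = wells lacking enzyme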
MEX-5 binding: MEX-5 zinc finger RNA-binding disruptors – biochemical, C. elegans, fluorescence polarization, MLPCN library, primary screen | Zinc finger protein mex-5 (Caenorhabditis elegans), Q9XUB2 | 300,000 tested, 0.38% active | activity score (negative = inhibition of binding), % at 10 µM | AID 1832, 2009 | MEX-5/FITC-TCR2 RNA binding; stronger effect = lower value;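 active = inhibition past about -25% in most replicates, and total fluorescence under double the plate's negative control median, limit read from the data; inconclusive = replicates evenly split on the limit, or fluorescence at least double controls; inactive = too little inhibition in most replicates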;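 note: 0% = DMSO and -100% = 5 µM competing unlabeled TCR2 RNA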
Fam108B counter: mouse Fam108B serine hydrolase inhibitors, primary screen, counter-screen for RBBP9 inhibitor project, biochemical, fluorescence polarization. recombinant Fam108B, FP-Rh probe fluorescence polarization. inhibition, % at 9.51 µM. 300,000 tested, 0.33% active;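 active = inhibition above the screen mean inhibition plus 3 SD, computed separately per campaign, cut at about 18% in these data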;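 note: inhibitors lower polarization as less probe binds the enzyme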
LYPLA2 inh: LYPLA2 inhibitors, primary screen, counter-screen for PME1 inhibitor project, biochemical, fluorescence polarization, FP-Rh probe ABPP | Acyl-protein thioesterase 2 (Homo sapiens), O95372 | recombinant LYPLA2 | inhibition, % at 5.9 µM | 320,000 tested, 0.38% active | AID 2177, 2009;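 active = inhibition above the screen-wide mean plus 3 SD, limit set per campaign, cut at about 26% in these data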;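 note: 0% = LYPLA2 with DMSO and 100% = wells lacking LYPLA2 enzyme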
PME-1 inh: PME-1 inhibitors via competitive probe labeling, primary screen, biochemical, fluorescence polarization, FP-Rh probe, HTS | 320,000 tested, 0.53% active | AID 2130, 2009 | inhibition, % at 5.9 µM | recombinant PME-1 | Protein phosphatase methylesterase 1 (Homo sapiens), Q9Y570;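 active = inhibition above the campaign mean of all compounds plus 3 SD, cut at about 26% in these data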;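 note: competitive labeling of PME-1 active site by serine hydrolase directed probe; 0% = PME-1 with DMSO and 100% = wells lacking PME-1 enzyme; inhibitors block probe labeling so polarization falls and inhibition rises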
Target sequence (Q9Y570 whole entry, looked up): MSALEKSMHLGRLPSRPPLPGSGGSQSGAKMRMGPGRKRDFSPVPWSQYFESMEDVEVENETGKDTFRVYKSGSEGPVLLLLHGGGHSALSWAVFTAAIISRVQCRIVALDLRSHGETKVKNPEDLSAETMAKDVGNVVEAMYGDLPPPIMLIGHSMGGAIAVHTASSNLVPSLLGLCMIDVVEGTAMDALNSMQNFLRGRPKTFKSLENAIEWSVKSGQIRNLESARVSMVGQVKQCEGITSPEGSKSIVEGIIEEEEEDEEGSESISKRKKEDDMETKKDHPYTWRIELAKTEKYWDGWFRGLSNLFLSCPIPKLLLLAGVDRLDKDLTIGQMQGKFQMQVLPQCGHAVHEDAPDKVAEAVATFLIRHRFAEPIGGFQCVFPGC
LYPLA1 counter: LYPLA1 inhibitors, primary screen, counter-screen for PME1 inhibitor project, biochemical, fluorescence polarization, FP-Rh probe ABPP. Acyl-protein thioesterase 1 (Homo sapiens), O75608. recombinant LYPLA1. inhibition, % at 5.9 µM. 320,000 tested, 0.16% active. AID 2174, 2009;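 active = inhibition above the mean of all tested compounds plus 3 SD, set per campaign, cut at about 14% in these data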;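 note: inhibitors block serine hydrolase probe labeling of LYPLA1 so polarization falls; 0% = enzyme with DMSO and 100% = wells lacking LYPLA1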
Target sequence (O75608 whole entry, looked up): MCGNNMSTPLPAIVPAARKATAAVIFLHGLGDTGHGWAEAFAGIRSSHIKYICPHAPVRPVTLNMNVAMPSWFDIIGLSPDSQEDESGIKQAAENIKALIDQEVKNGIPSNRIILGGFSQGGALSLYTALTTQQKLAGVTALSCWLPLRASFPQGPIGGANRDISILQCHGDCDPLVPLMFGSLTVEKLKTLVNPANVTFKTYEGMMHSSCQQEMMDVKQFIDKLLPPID
* hit, by the source's call; ? = inconclusive; / = no result given. Hits are enriched below; roughly 1.6% of the tested compounds scored in any of these assays.

SMILES | PREPL inhibitor | MEX-5 binding | Fam108B counter | LYPLA2 inh | PME-1 inh | LYPLA1 counter
CN(CC(=O)NCc1ccccn1)S(=O)(=O)c1ccc(Br)cc1 | -2 | -26* | 2 | 3 | 2 | -1
Cn1c(=O)c2c(nc(CN3CCCCC3)n2CCc2ccccc2)n(C)c1=O | 0 | 1 | 7 | -6 | -3 | -2
O=C(Nc1cc(Cl)ccc1O)c1snnc1-c1ccccc1 | 1 | 4 | 1 | 5 | 2 | -9
CC(C)c1ccc(N(CC(=O)N2CCN(Cc3ccccc3)CC2)S(C)(=O)=O)cc1 | 9 | 0 | 2 | -5 | -1 | 0
O=C(CCn1ccc2cc(S(=O)(=O)N3CCCC3)ccc21)NCc1cccc(F)c1 | 5 | -3 | -2 | 7 | 5 | 5
O=C(C[n+]1ccc(C(=O)N/N=C/c2ccc(OCc3ccccc3)cc2)cc1)c1ccccc1 | 50* | -24 | -1 | -7 | 3 | -3
Cc1ccccc1C(=O)NC(=S)Nc1ccc(Cc2ccncc2)cc1 | -4 | -2 | -1 | 10 | 2 | 1
Cc1ccc(S(=O)(=O)Nc2ccccc2F)cc1C(=O)NNC(=O)c1ccccc1O | 14 | -37* | -2 | 1 | -1 | 2
O=C(/C=C/N1CCOCC1)c1ccc(-c2ccccc2)cc1 | -9 | -35* | -6 | -11 | -13 | -4
O=C1CC(NNC(=O)c2ccccc2)C(=O)N1 (stereo not drawn) | 14 | 2 | 2 | 11 | -2 | 0
CN1CCN(c2ccc(NC(=O)c3cc4ccccc4o3)cc2)CC1 | 4 | 3 | 2 | -1 | 5 | 1
O=C(C1=C[C@@H](c2ccccc2)C[C@@H](OCc2ccc(CO)cc2)O1)N1CCOCC1 | 29 | 2 | -2 | -4 | 2 | 0
c1ccc(-c2nnc(-c3ccccn3)nn2)nc1 | 12 | -42* | 2 | 7 | 2 | 1
Cc1ccc2[nH]c(O)c(N=NC(=O)c3ccc(NS(=O)(=O)c4cccs4)cc3)c2c1 | 12 | 0 | 18 | -12 | 52* | -4
CC(C)(O)c1cc2ccccc2c(=O)o1 | 11 | / | / | / | / | /
CCCCN(CCCC)CCNC(=O)c1cn(C)c2ccc(S(=O)(=O)N(C)C3CCCCC3)cc2c1=O | 2 | 0 | -4 | 0 | 66* | 1
COc1ccc(-n2c(C)cc(/C=C3\SC(=S)N(Cc4ccco4)C3=O)c2C)cc1 | 23 | -28* | -3 | -14 | -16 | -3
CCOc1cc(/C=C/c2ccc3cccc([N+](=O)[O-])c3n2)cc(Cl)c1O | 21 | -6 | 16 | 2 | 27* | -4
CCN(CC)C(=O)CSc1nnc(-c2ccncc2)n1N | -2 | -1 | 3 | -3 | -1 | -2
CCOC(=O)c1c(C)[nH]c(C)c1S(=O)(=O)N(C)CC(=O)Nc1cc(C)ccc1OC | 3 | 1 | 4 | 2 | 26* | -3
CCCCc1ccc(/C=C2/C(=O)ON=C2c2ccccc2)s1 | -9 | -3 | -13 | -2 | -6 | -4
O=C(CSCc1cccc(Br)c1)NC1CC1 | -4 | 1 | -1 | -5 | 2 | -2
COc1ccc(N=Cc2c(O)n(-c3cccc(C)n3)c(=O)c3ccccc23)c(OC)c1 | 8 | -69* | 2 | 1 | -4 | 3
Cc1cc(C)c(C#N)c(SCc2ccccc2)n1 | 0 | 1 | -1 | 8 | -2 | 2
O=C(COC(=O)COc1ccc(Cl)cc1Cl)NC1CC1 | 3 | / | / | / | / | /
SMILES | PREPL inhibitor | MEX-5 binding | Fam108B counter | LYPLA2 inh | PME-1 inh | LYPLA1 counter
OCCC1CN(CCCc2ccccc2)CCN1Cc1ccccc1 (stereo not drawn) | 7 | 0 | 3 | -2 | -5 | -2
COc1ccc(-c2[nH]c3ccccc3c2SCCN)cc1 | 55* | -2 | 2 | -2 | 7 | -1
CCOC(=O)c1ccc(-c2ccc(C=O)o2)cc1 | 5 | -27* | 0 | 6 | -2 | 0
Cc1cccc(N(C)S(=O)(=O)c2nnc(NC(=O)c3ccco3)s2)c1 | -3 | -33* | 4 | 7 | 5 | 2
O=c1[nH]n(-c2ncnc3c2cnn3-c2ccccc2)c(=O)c2ccccc12 | -2 | -39* | 2 | 7 | -1 | 1
Oc1ccc(N=Nc2ccc3c(c2)OCO3)c2ccccc12 | 4 | 2 | 1 | 14 | 3 | -4
C=CCC[C@H](Cc1ccc(F)cc1)C(=O)O[C@H](CNC(=O)[C@@H](CC=C)CC(=O)N(CCO)Cc1ccccc1)c1ccccc1 | 22 | / | / | / | / | /
Cc1ccc(NS(=O)(=O)c2ccc3c(c2)C(=O)c2ccccc2C3=O)c(C)c1 | -6 | / | 9 | 4 | 32* | -6
Cc1cnc(C(=O)NNC(=O)c2ccc(Br)cc2)cn1 | -3 | -41* | -1 | -2 | -4 | -1
CN(C)CCCNS(=O)(=O)c1ccc(N2CCC(c3ccc(Cl)cc3)=N2)cc1 | 70* | 0 | 7 | 4 | 4 | 11
CC1=C(C(=O)OCc2ccccc2)C(c2ccccc2[N+](=O)[O-])NC(=O)N1C (stereo not drawn) | -1 | -39* | -2 | 4 | -1 | 6
Cc1c(CN2CCCCC2)c(O)n(CCCO)c(=O)c1C#N | -5 | -46* | -5 | 4 | 1 | -1
c1cc2c(cn1)cnc1cscc12 | 9 | -1 | -5 | 0 | -3 | -1
CCOc1ccc(S(=O)(=O)Nc2cc(Sc3ncn[nH]3)c3oc(=O)sc3c2)cc1 | 26 | -34* | 6 | 4 | 5 | 1
NS(=O)(=O)c1ccc(NC(=S)NNC(=O)CCC(=O)Nc2ccccc2Cl)cc1 | -4 | -31* | 1 | -1 | -1 | 2
CCOC(=O)N1CCN(C(=O)c2ccc(CS(=O)(=O)c3ccc(OC)cc3)o2)CC1 | 0 | -1 | 0 | -3 | -5 | 1
COC(=O)CCCC1=CC2=C(c3ccccc3)C(=O)C(C)(OC(=O)C3CCCC3)C(=O)C2=CN1C1CC1 (stereo not drawn) | 0 | -11 | 1 | 6 | 7 | 1
N#C/C(=C/c1ccc(N2CCCC2)c([N+](=O)[O-])c1)c1nc2ccccc2[nH]1 | 14 | -1 | 4 | 7 | 29* | 3
COc1ccc(-c2nc3scc(-c4ccc(OC)c(OC)c4)c3c(=O)o2)cc1 | 9 | -3 | -1 | 7 | 20 | 0
C/C(=N/NC(=O)C1COc2ccccc2O1)c1ccc(Br)s1 (stereo not drawn) | -9 | -2 | -3 | -1 | -5 | -4
